An excerpt weighted towards active compounds, which were near 3.8% of everything screened.
Mdm2 MdmX PPI – human Mdm2/MdmX binding inhibition. O15151+Q00987. SaOS-2 split-luciferase Mdm2/MdmX complementation, luminescence. hit rate 3% among 330,000. inhibition, % at 8 µM;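 active means inhibition of at least 50% at 8 µM in the primary screen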
Gli-Sufu antag – blocks Gli-Sufu signaling in a luciferase reporter; Sufu-KO-LIGHT fibroblasts, Gli luciferase reporter luminescence; inhibition, % at 5 µM; hit rate 0.74% among 340,000;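 active means inhibition above about 55%, limit read from the data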;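 further: 0% = DMSO-treated cells and 100% = wells with medium but no cells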
Shn3 3UTR inh – Schnurri-3 reporter inhibition in Clone20 osteoblasts. Clone20 osteoblast Shn3 3'UTR firefly luciferase, 24 h. inhibition, % at 12.5 µM. hit rate 0.52% among 360,000. AID 588674;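 active means mean inhibition of at least 75% with every replicate also reaching 75%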;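 further: 0% = median of neutral control wells and 100% = pilot-screen positive control compound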
697 NFkB inh – lowers PMA/ionomycin-induced NF-kB signal in 697 B cells. 697 B-cell NF-kB luciferase reporter, 16 h. inhibition, % at 4 µM. hit rate 0.33% among 330,000. AID 435022; in the data active means inhibition above about 35%
Jurkat NFkB inh – inhibitors of the PMA/ionomycin-induced NF-kB reporter in Jurkat cells. hit rate 0.53% among 330,000. PMA/ionomycin-induced NF-kB luciferase reporter, luminescence. inhibition, % at 4 µM; in the data active means inhibition above about 50%
Gli antag conf – confirmation of Gli-SUFU pathway antagonists; shares compounds with Gli-Sufu antag; Sufu-KO-LIGHT cells, Gli luciferase reporter, luminescence; inhibition, % at 5 µM; hit rate 40% among 2,500; AID 602428;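 active means mean inhibition at 5 µM reaching about 45%, limit read from the data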;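 further: plate controls were DMSO-treated cells for no effect and wells lacking cells for full effect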
SufuKO cytotox – counter-screen for Gli-SUFU antagonists: cytotoxicity; hit rate 32% among 2,500; shares compounds with Gli-Sufu antag; cytotoxicity, % at 5 µM; Sufu-KO-LIGHT cells cytotoxicity, ATP luminescence;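 active means mean cytotoxicity at 5 µM above about 25%, limit read from the data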;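 further: cells exposed to compound overnight for roughly 16 to 18 hours; plate controls were DMSO wells with cells for no effect and medium without cells for full effect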
Wnt3a cs – inhibits Wnt3a reporter, counter-screen for Gli-SUFU antagonists; shares compounds with Gli-Sufu antag; Wnt-LIGHT cells, Wnt3a-driven luciferase reporter, luminescence; inhibition, % at 6.25 µM; hit rate 20% among 2,500;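 active means mean inhibition above about 25%, limit read from the data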
Active calls of the source: *.

For CNC[C@@H]1Oc2cc(Br)ccc2S(=O)(=O)N([C@H](C)CO)C[C@@H]1C the results were Shn3 3UTR inh 4.
Screening Cc1cc(Cl)ccc1NC(=S)NCCc1ccc(Cl)cc1 returned Mdm2 MdmX PPI 12, Gli-Sufu antag 28, Shn3 3UTR inh 11, 697 NFkB inh -1 and Jurkat NFkB inh 0.
`CCOc1ccc(N2CC(C(=O)Nc3nnc(CC)s3)CC2=O)cc1` (stereo not given) gave Mdm2 MdmX PPI -7, Gli-Sufu antag -3, Shn3 3UTR inh -8, 697 NFkB inh 8 and Jurkat NFkB inh -6.
CC1CCCN(S(=O)(=O)c2ccc(C(=O)NC(C)c3ccccc3)cc2)C1 (stereo not given) was read as Mdm2 MdmX PPI -7, Gli-Sufu antag 2, Shn3 3UTR inh 18, 697 NFkB inh -7 and Jurkat NFkB inh -1.
`O=C(CN1C(=O)c2ccc([N+](=O)[O-])cc2C1=O)Nc1cc(S(=O)(=O)N2CCOCC2)ccc1Cl` gave Mdm2 MdmX PPI 12, Gli-Sufu antag -4, Shn3 3UTR inh -2, 697 NFkB inh 23 and Jurkat NFkB inh -4.
`CN(C)S(=O)(=O)c1cccc(C(=O)OCC(=O)Nc2sccc2C#N)c1` gave Mdm2 MdmX PPI 5, Gli-Sufu antag 99*, Shn3 3UTR inh 8, 697 NFkB inh -4, Jurkat NFkB inh -2, Gli antag conf 17, SufuKO cytotox 5 and Wnt3a cs -65.
Screening CCCCNC(=O)C1(C)CCCCN1C(=O)c1ccc2sccc2c1 (stereo not given) returned Shn3 3UTR inh -12.
CC1(C)CC(N2CCCC2)=CC(=[N+]2CCCCC2)C1 was read as Mdm2 MdmX PPI -1, Gli-Sufu antag 82*, Shn3 3UTR inh 64, 697 NFkB inh 33, Jurkat NFkB inh 36, Gli antag conf 85*, SufuKO cytotox 33* and Wnt3a cs 42*.
`C=C1C(=O)OC2C1CCC(C)C1C=CC(=O)C12C` (stereo not given) gave Gli-Sufu antag -3 and Shn3 3UTR inh 58.
O=C(OC(c1ccccc1)c1nccc2ccccc12)c1ccccc1 (stereo not given) was read as Gli-Sufu antag 65*, Shn3 3UTR inh 50, Gli antag conf 79*, SufuKO cytotox 28* and Wnt3a cs 92*.
`CCC(=O)Nc1cccc(-n2nnnc2SCC(=O)N2CCCCC2)c1` gave Mdm2 MdmX PPI 8, Gli-Sufu antag 59*, Shn3 3UTR inh 9, 697 NFkB inh -1, Jurkat NFkB inh -15, Gli antag conf 7, SufuKO cytotox 15 and Wnt3a cs 1.
Cc1nn(C)c(C(=O)NCc2ccc(Cl)cc2)c1Cl was read as Mdm2 MdmX PPI 15, Gli-Sufu antag 63*, Shn3 3UTR inh 86*, 697 NFkB inh -32, Jurkat NFkB inh 45, Gli antag conf 53*, SufuKO cytotox 29* and Wnt3a cs 20.
For O=C(CN1CCOCCOCCOCCOCC1)Nc1ccccc1 the results were Mdm2 MdmX PPI -25, Gli-Sufu antag 96*, Shn3 3UTR inh -46, 697 NFkB inh 3, Jurkat NFkB inh -22, Gli antag conf 20, SufuKO cytotox 8 and Wnt3a cs -32.
`COc1cc(-c2cc(NC=O)c3ncc(-c4cccc(C(=O)N(C)C)c4)n3c2)cc(OC)c1OC` gave Shn3 3UTR inh 10.
`COc1ccc(-c2sc3ccccc3c2-c2ccc(O)cc2)cc1` gave Mdm2 MdmX PPI 37, Gli-Sufu antag 20, Shn3 3UTR inh 1, 697 NFkB inh 3 and Jurkat NFkB inh 16.
Screening N#Cc1c(NC(=O)c2ccccc2)sc2c1CCC2 returned Mdm2 MdmX PPI -85, Gli-Sufu antag -109, Shn3 3UTR inh -41, 697 NFkB inh -250 and Jurkat NFkB inh -59.
Screening COc1cc(NC(=O)CCN2CCN(C/C=C/c3ccccc3)CC2)cc(OC)c1 returned Mdm2 MdmX PPI -2, Gli-Sufu antag 39, Shn3 3UTR inh 8, 697 NFkB inh -4 and Jurkat NFkB inh 3.
Screening CCN(CC)S(=O)(=O)c1cccc(NC(=O)CNc2cccc(S(=O)(=O)N3CCOCC3)c2)c1 returned Mdm2 MdmX PPI 26, Gli-Sufu antag 63*, Shn3 3UTR inh 88*, 697 NFkB inh 29, Jurkat NFkB inh 49, Gli antag conf 69*, SufuKO cytotox 25* and Wnt3a cs 29*.
CON(C)S(=O)(=O)NC(=O)C1=C(N2CCCC2)COC1=O was read as Mdm2 MdmX PPI -16, Gli-Sufu antag -5, Shn3 3UTR inh 6, 697 NFkB inh 11 and Jurkat NFkB inh 10.
CCC(=O)Nc1ccc(-c2csc(C)n2)cc1 was read as Mdm2 MdmX PPI -30, Gli-Sufu antag -50, Shn3 3UTR inh -19, 697 NFkB inh -24 and Jurkat NFkB inh -32.
Screening Cc1cccc(-n2ncc3c(N(CCO)CCO)ncnc32)c1 returned Mdm2 MdmX PPI -20, Gli-Sufu antag -44, Shn3 3UTR inh 0, 697 NFkB inh -24 and Jurkat NFkB inh -55.
COc1ccc(-c2nc3ccccc3[nH]2)cc1 was read as Mdm2 MdmX PPI -67, Gli-Sufu antag -97, Shn3 3UTR inh 4, 697 NFkB inh -157 and Jurkat NFkB inh -59.
Screening CCOC(=O)c1c(C2COc3ccccc3O2)csc1N (stereo not given) returned Mdm2 MdmX PPI 3, Gli-Sufu antag 55, Shn3 3UTR inh 13, 697 NFkB inh -19, Jurkat NFkB inh -10, Gli antag conf 13, SufuKO cytotox 29* and Wnt3a cs -19.
For COc1ccc(C2=NOC(C(=O)N(C)Cc3ccccc3)C2)cc1 (stereo not given) the results were Mdm2 MdmX PPI 9, Gli-Sufu antag -6, Shn3 3UTR inh -19, 697 NFkB inh -3 and Jurkat NFkB inh -6.
Screening O=C(O)c1cccc(NC2=C(Cl)C(=O)c3ccccc3C2=O)c1 returned Gli-Sufu antag -23 and Shn3 3UTR inh -51.
For COc1ccc(C(=O)NCc2nnc(SCC(=O)Nc3cc(OC)ccc3OC)o2)cc1 the results were Mdm2 MdmX PPI 12, Gli-Sufu antag 52, Shn3 3UTR inh -11, 697 NFkB inh -14, Jurkat NFkB inh 6, Gli antag conf 14, SufuKO cytotox 2 and Wnt3a cs 6.

Screening data deposited in PubChem by several laboratories.
